Inconclusive results are not listed. Entries that show only a call come without a potency. Values without a mark were called inactive. The source made the active and inactive calls. Unless noted, calls follow the shape of the dose curve; as a rule, active = well fitted curve in the direction sought with a large enough effect; inconclusive = small, poorly fitted or top-dose-only effect, or another doubt; inactive = no such curve, though single readings can be large; an effect the other way counts as inactive or inconclusive.

Assay [1] is described as follows: qHTS Assay for Identification of Small Molecule Inducers of Hypoxia Response (AID 2120; active = well fitted curve in the direction sought with a large enough effect in the signal ratio, with a control signal flat, not every such curve was filed as active; the % refers to the signal ratio). In a few lines:
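HRE-bla ME-180, 2500 cells/well, 0.5% dialyzed FBS medium; cpd titration, 17 h 37 degrees C; CCF4 2.5 h RT; Ex 405, Em 460/530 ratio -> %Activity, AC50.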

For assay [2], the target named is Ubiquitin carboxyl-terminal hydrolase 1 (Homo sapiens) (UniProt O94782). Kind of assay: Inhibitors of USP1/UAF1: Pilot qHTS (AID 504865).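 Also: rhodamine fluorescence freed from ubiquitin-rhodamine substrate followed over time; top concentration of the series differs between compounds; nearly all actives have a fitted effect of over 35% in size.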 In a few lines: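 In 50mM HEPES pH 7.8 containing 0.5mM EDTA, 1mM TCEP, 0.1 mg/ml BSA and 0.01% Tween-20, 1nM USP1/UAF1 is exposed to compound for 15 min, then Ub-Rho (150nM final) is added and fluorescence is read over time.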
Chain of Ubiquitin carboxyl-terminal hydrolase 1 (Homo sapiens) (O94782 whole entry, looked up): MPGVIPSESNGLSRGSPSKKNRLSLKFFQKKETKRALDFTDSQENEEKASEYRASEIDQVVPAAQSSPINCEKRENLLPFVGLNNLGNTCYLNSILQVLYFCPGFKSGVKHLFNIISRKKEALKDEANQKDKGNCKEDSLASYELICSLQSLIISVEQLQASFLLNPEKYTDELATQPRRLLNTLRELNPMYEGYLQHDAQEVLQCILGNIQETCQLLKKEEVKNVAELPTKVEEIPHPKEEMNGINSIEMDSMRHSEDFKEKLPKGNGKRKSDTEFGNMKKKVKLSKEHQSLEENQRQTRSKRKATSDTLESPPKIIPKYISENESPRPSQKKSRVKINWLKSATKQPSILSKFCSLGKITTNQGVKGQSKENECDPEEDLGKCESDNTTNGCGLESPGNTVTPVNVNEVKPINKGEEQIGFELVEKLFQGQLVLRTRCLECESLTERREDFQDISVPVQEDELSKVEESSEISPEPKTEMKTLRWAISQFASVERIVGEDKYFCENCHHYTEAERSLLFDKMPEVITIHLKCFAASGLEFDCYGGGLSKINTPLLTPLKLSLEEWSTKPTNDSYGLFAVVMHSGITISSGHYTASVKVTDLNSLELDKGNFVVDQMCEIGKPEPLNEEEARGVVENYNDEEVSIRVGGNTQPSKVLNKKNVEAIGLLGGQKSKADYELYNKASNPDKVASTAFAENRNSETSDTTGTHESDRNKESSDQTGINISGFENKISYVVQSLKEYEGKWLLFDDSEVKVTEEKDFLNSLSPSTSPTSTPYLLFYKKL

Assay [3] deals with Estrogen receptor (Homo sapiens) (UniProt P03372). The assay can be described thus: qHTS assay for small molecule antagonists of estrogen receptor alpha signaling (AID 588513; active = well fitted curve in the direction sought with a large enough effect in the signal ratio, with a control signal flat, not every such curve was filed as active; the % refers to the signal ratio). In a few lines:
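Fluorescence from CCF4 substrate after 2 h at room temperature gave reporter activity; cells had been exposed to compound and 0.5nM 17-beta-estradiol for 18 h at 37 C. Hill-equation fitting yielded IC50 and maximal response.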

Assay [4] shares this target. Kind of assay: qHTS assay for small molecule agonists of estrogen receptor alpha signaling (AID 588514; calls by dose curve; also: nearly all actives have a fitted effect of over 70% in size). In a few lines: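 Fluorescence from CCF4 cleavage reports ER-alpha-driven beta-lactamase expression in HEK 293 cells treated 18 hrs at 37 C. Data normalized to 17-beta-estradiol (20 nM) and DMSO, fitted to Hill equation.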
In assay [5] the target is ATP-dependent 6-phosphofructokinase (Trypanosoma brucei brucei) (UniProt O15648). Kind of assay: qHTS Assay to Find Inhibitors of T. brucei phosphofructokinase: hit validation (AID 492961).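 Also: luminescence reports ADP formed as PFK phosphorylates fructose-6-phosphate with ATP; series mostly up to about 51 µM.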 In a few lines: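 Compounds titrated; %activity normalized to 0x and 1x enzyme controls, curve-fitted. Readout: ADP-Glo luminescence after 45 min room-temperature reaction of 1.25 nM PFK, 0.1 mM ATP, 0.5 mM F6P, pH 8.0.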
Chain of ATP-dependent 6-phosphofructokinase (Trypanosoma brucei brucei) (O15648 whole entry, looked up): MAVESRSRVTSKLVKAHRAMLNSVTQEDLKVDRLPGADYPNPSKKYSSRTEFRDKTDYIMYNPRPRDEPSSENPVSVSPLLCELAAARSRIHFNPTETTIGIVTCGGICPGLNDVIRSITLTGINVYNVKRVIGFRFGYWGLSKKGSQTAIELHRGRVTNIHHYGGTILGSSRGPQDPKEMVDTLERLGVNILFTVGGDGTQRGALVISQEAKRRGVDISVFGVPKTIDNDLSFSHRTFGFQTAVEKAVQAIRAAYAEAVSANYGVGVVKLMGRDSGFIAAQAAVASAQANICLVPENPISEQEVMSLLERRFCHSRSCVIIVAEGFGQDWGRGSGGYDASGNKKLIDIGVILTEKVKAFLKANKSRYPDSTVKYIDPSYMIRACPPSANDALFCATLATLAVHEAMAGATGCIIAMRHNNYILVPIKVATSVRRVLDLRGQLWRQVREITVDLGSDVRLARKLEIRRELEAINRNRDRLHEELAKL

Chain of Estrogen receptor (Homo sapiens) (P03372 whole entry, looked up): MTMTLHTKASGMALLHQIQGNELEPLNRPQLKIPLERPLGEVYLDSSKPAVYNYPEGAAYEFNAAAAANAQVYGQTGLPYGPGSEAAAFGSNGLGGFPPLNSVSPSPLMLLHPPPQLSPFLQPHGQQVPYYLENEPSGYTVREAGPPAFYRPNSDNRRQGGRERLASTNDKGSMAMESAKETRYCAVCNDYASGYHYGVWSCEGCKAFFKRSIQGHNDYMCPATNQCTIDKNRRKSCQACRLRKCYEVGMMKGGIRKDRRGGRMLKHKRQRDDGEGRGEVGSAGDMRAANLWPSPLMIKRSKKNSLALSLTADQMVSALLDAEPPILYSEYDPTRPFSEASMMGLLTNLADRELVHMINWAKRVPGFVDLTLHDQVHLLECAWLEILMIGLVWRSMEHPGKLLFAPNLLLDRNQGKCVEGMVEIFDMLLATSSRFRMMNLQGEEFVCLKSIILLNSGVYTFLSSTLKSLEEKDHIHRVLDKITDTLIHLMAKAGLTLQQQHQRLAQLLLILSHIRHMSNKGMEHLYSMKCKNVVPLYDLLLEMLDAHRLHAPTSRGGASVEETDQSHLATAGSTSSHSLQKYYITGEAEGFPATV

On to `Cc1cc(=O)[nH]c(=S)[nH]1`, for which the call in assay [1], in assay [3] and in assay [4] was inactive. The Potency entry in assay [2] is “inactive”.

Take `Cc1cc(C)nc(NS(=O)(=O)c2ccc(N)cc2)n1`: the outcome in assay [1] was inactive. Besides, the Potency result in assay [2] was “inactive”.

Take `CC(C)(C)C(=O)OCOC(=O)[C@@H]1N2C(=O)[C@@H](NC(=O)[C@H](N)c3ccccc3)[C@H]2SC1(C)C`: in assay [5], the compound was called inactive. Further, the Potency result in assay [2] is “inactive”.

For the compound `Cc1c(NC(=O)c2cccnc2)c(=O)n(-c2ccccc2)n1C`, the outcome in assay [5] was inactive.

Turning to `COc1ccc(O)cc1`, the compound was called inactive in assay [1] and in assay [5]. The Potency entry in assay [2] was “inactive”.

Regarding `O=C(c1ccccc1)C(O)c1ccccc1` (configuration not stated), in assay [1], the call was inactive. For the same compound, the Potency entry in assay [2] was “inactive”.

As for `Cc1cccc(C(=O)O)c1O`, the compound was called inactive in assay [5]. Moreover, the Potency entry in assay [2] was “inactive”.

Consider `C=CCSCC1Nc2cc(Cl)c(S(N)(=O)=O)cc2S(=O)(=O)N1` (configuration not stated), for which, in assay [5], the compound was classed as inactive. Further, the Potency result in assay [2] is “inactive”.

For the compound `FC(F)(F)C(Cl)Br` (configuration not stated), the outcome in assay [1], in assay [5], in assay [3] and in assay [4] was inactive. Further, the Potency result in assay [2] is “inactive”.

As for `CCN(CC)C(=O)c1cccc(C)c1`, the compound was called inactive in assay [1], in assay [3] and in assay [4]. For the same compound, the Potency entry in assay [2] was “inactive”.

For the compound `CC(C)CCCC(C)CCCC(C)CCCCC(C)CCCC(C)CCCC(C)C` (configuration not stated), the compound was classed as inactive in assay [5]. The Potency entry in assay [2] is “inactive”.

For the compound `CC(C)CCOC(=O)c1ccc(N(C)C)cc1`, in assay [5], the compound was called inactive.

Take `O=C1C(c2[nH]c3ccccc3c2O)=Nc2ccccc21`: the compound was classed as inactive in assay [1].

On to `CCCOC(=O)c1ccc(N)cc1`, for which, in assay [5], the outcome was inactive. In assay [2], the Potency entry was “inactive”.

As to `CC(=O)Nc1ccccc1`, the result in assay [1], in assay [5], in assay [3] and in assay [4] was inactive. For the same compound, the Potency result in assay [2] was “inactive”.

On to `CCCCCCCCCCOc1cc2c(=O)c(C(=O)OCC)c[nH]c2cc1OCC`, for which the call in assay [5] was inactive. In assay [2], the Potency result was “inactive”.

In the case of `CN1CCN(C(=O)C2CCCCC2)CC1`, the result in assay [5] was inactive. For the same compound, the Potency entry in assay [2] was “inactive”.

`CN/C(=C\[N+](=O)[O-])NCCSCc1csc(CN(C)C)n1`: in assay [5], the outcome was inactive. Moreover, in assay [2], the Potency result was “inactive”.

For `CCOC(=O)[C@H](CCc1ccccc1)N[C@@H](C)C(=O)N1CCC[C@H]1C(=O)O`, in assay [5], the outcome was inactive. Moreover, the Potency entry in assay [2] is “inactive”.

Turning to `NC(=O)NS(=O)(=O)c1ccc(N)cc1`, in assay [5], the call was inactive. Further, the Potency result in assay [2] is “inactive”.

`c1ccc2[nH]ccc2c1`: in assay [5], the call was inactive. In assay [2], the Potency result was “inactive”.

On to `COc1ccc(Cc2cnc(N)nc2N)cc1OC`, for which the result in assay [5] was inactive. The Potency entry in assay [2] was “inactive”.

`O=C(CN1CCNCC1)NC1CCCCC1`: in assay [5], the outcome was inactive. For the same compound, the Potency entry in assay [2] was “inactive”.

`O=C(O)c1ccc(OCCCOc2ccc(C(=O)O)cc2)cc1`: in assay [5], the call was inactive. Also, in assay [2], the Potency result is “inactive”.

Turning to `O=C(O)CNC(=O)c1ccccc1I`, the result in assay [5] was inactive. Moreover, the Potency entry in assay [2] was “inactive”.

As for `NC(N)=NS(=O)(=O)c1ccc(N)cc1`, in assay [5], the result was inactive. The Potency result in assay [2] is “inactive”.

Turning to `COc1ccc(NS(=O)(=O)c2ccc(N)cc2)nn1`, the outcome in assay [5] was inactive. In assay [2], the Potency entry is “inactive”.

Values taken from PubChem BioAssay (NCATS).
